Measured values from PubChem BioAssay (EPA / NIEHS).
Records with an inconclusive call do not appear. Calls of active or inactive are those of the source. Rule for the calls, unless noted: active = hit-call score of the fitted dose curve at least 0.9, where 1 is the maximum; inactive = score below 0.9.

Assays:
[1] = CCTE_Shafer_MEA_acute_spike_number: CCTE's Neural Acute Assay for Total Number of Spikes, Shafer Lab (AID 2284008);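 for AC50: curve fitted for decrease in spike count so AC50 reflects inhibitors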
Procedure, shortened: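 Cortical neurons from rat, matured to DIV 13 or 15 on microelectrode arrays, are recorded at 37 C before and during 40-min exposure to 0.03-40 uM compound. Wells need >/= 10 active electrodes.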

[2] = CCTE_Shafer_MEA_acute_firing_rate_mean: CCTE's Neural Acute Assay for Mean Firing Rate, Shafer Lab (AID 2284009);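 note: analyzed for loss of signal so actives lower firing rate relative to DMSO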
Procedure, shortened: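 Rat primary cortical neurons on 48-well MEA plates, dosed at 0.03-40 uM on DIV 13 or 15; 40 min spontaneous activity recorded at 37 C before and after compound. Spike rate per electrode averaged per well, expressed as percent change from baseline.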

[3] = CCTE_Harrill_HTTr_Viability_MCF7: CCTE's 6-hour Cell Viability Assessment for the High-Throughput Transcriptomics (HTTr) Platform, in MCF-7 cells cultured in DMEM + 10% fetal bovine serum, Harrill Lab (AID 2284010)
Procedure, shortened: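 Membrane integrity was scored by high-content imaging of propidium iodide dye exclusion after a 6 h exposure across an eight-point dilution series. Data were fitted bidirectionally relative to DMSO as negative control and baseline.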

[4] = CCTE_Harrill_HTTr_Apoptosis_MCF7: CCTE's 6-hour Apoptosis Assessment for the High-Throughput Transcriptomics (HTTr) Platform, in MCF-7 cells cultured in DMEM + 10% fetal bovine serum, Harrill Lab (AID 2284011)
Procedure, shortened: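 Cells are dosed with test chemicals at eight concentrations and imaged 6 hours later for caspase-3/7 activity using a green fluorogenic detection reagent. Activity is fitted in both directions against DMSO controls.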

[5] = CCTE_Harrill_HTTr_CellCount_MCF7: CCTE's Cell Proliferation Assessment for the High-Throughput Transcriptomics (HTTr) Platform, Harrill Lab (AID 2284012; active = hit-call score of the fitted dose curve at least 0.9, where 1 is the maximum;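 note: cells exposed to compound for six hours; intended direction is loss of nuclei count meaning fewer cells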)
Procedure, shortened: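 MCF-7 cells were exposed for 6 h to an eight-point dilution series; Hoechst-labeled nuclei were counted by high content imaging. Curves were fitted bidirectionally against DMSO as negative control and baseline, with signal loss indicating reduced cell count.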

[6] = CCTE_Shafer_MEA_acute_burst_number: CCTE's Neural Acute Assay for Single-Electrode Bursts, Shafer Lab (AID 2284013)
Procedure, shortened: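 Primary rat cortical neurons on 16-electrode MEA wells, treated on DIV 13 or 15 with compound at 0.03-40 uM. Single-electrode burst count from 40-min recordings at 37 C before and after exposure; percent change from baseline per well, DMSO negative control.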

[7] = CCTE_Shafer_MEA_acute_burst_duration_mean: CCTE's Neural Acute Assay for Mean Burst Duration, Shafer Lab (AID 2284014);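 note: hits are decreases in mean burst duration relative to DMSO controls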
Procedure, shortened: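 Rat primary cortical neurons on 48-well MEA, treated at DIV 13 or 15 with 0.03-40 uM in at least 3 wells. Value is percent change in mean burst duration, comparing 40 min recordings at 37 C before and during exposure.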

[8] = CCTE_Shafer_MEA_acute_interburst_interval_mean: CCTE's Neural Acute Assay for Mean Interburst Interval, Shafer Lab (AID 2284016);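 note: percent change of mean interburst interval versus each well's own pre-dose baseline; curves fitted for decrease in interburst interval relative to DMSO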
Procedure, shortened: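 Percent change in mean single-electrode interburst interval was calculated per well from 40 min recordings before and after compound (0.03-40 uM). Recordings were made at 37 C on rat cortical cultures at DIV 13 or 15, with spikes detected at 8x rms threshold.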

[9] = CCTE_Shafer_MEA_acute_burst_percentage_mean: CCTE's Neural Acute Assay for Percentage of Spikes in a Burst, Shafer Lab (AID 2284017);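 for AC50: curve fitted for loss of signal so potency reflects decreased burst percentage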
Procedure, shortened: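 Well-level mean burst percentage from a 40-min recording after compound (0.03-40 uM) expressed as percent change from a 40-min baseline at 37C. Cultures: primary rat cortical neurons on MEA, dosed on DIV 13 or 15; fitted downward relative to DMSO.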

[10] = CCTE_Shafer_MEA_acute_burst_percentage_std: CCTE's Neural Acute Assay for Standard Deviation of Burst Percentage, Shafer Lab (AID 2284018);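 note: fitted in the negative direction so actives lower burst percentage SD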
Procedure, shortened: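 Rat primary cortical neurons on 48-well MEAs, DIV 13 or 15, 37 C. 40-min baseline then 40-min recording with compound (0.03-40 uM); well-level SD of per-electrode burst spike percentage, expressed as percent change from baseline.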

[11] = CCTE_Shafer_MEA_acute_per_network_burst_spike_number_std: CCTE's Neural Acute Assay for Standard Deviation of Number of Spikes in a Network Burst, Shafer Lab (AID 2284020);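 note: fitted for decrease in spike-number SD versus DMSO so actives lower it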
Procedure, shortened: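 Rat primary cortical neurons on 48-well MEA (16 electrodes/well), treated DIV 13 or 15 at 0.03-40 uM, ≥3 wells per compound. 40 min recordings at 37 C before and after dosing; value is percent change in network-burst spike-number SD, negative direction vs DMSO.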

[12] = CCTE_Shafer_MEA_acute_per_network_burst_electrodes_number_mean: CCTE's Neural Acute Assay for Mean Number of Electrodes in a Network Burst, Shafer Lab (AID 2284021);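 note: curves fitted for decreases only so hits reduce electrodes per burst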
Procedure, shortened: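 Cultures of rat cortex neurons were exposed on DIV 13 or 15 to compounds at 0.03-40 uM in at least three wells each. Activity over 40 min before and 40 min after exposure at 37 C gave the percent change in electrodes per network burst.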

[13] = CCTE_Shafer_MEA_acute_network_burst_percentage: CCTE's Neural Acute Assay for Percentage of Network Bursts, Shafer Lab (AID 2284022);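 note: curves fitted for loss so actives lower network burst percentage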
Procedure, shortened: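 Cortical neurons from rat were grown over microelectrode arrays and used on day 13 or 15 in vitro. Wells with at least 10 active electrodes received test chemical at 0.03-40 uM. Activity during 40 min of exposure was compared with the preceding 40-min baseline.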

[14] = CCTE_Shafer_MEA_acute_cross_correlation_HWHM: CCTE's Neural Acute Assay for Cross Correlation at Half Width at Half Maximum, Shafer Lab (AID 2284026);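 note: percent change per well from pre-dose baseline in spike cross-correlogram half width; hits are a decrease in cross-correlogram half width relative to DMSO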
Procedure, shortened: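 Primary cortex (rat), MEA, DIV 13/15; compound 0.03-40 uM; 40 min pre + 40 min post at 37 C; spike threshold 8x rms; wells need ≥10 active electrodes; endpoint = % change in cross-correlogram HWHM vs baseline, DMSO negative control.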

[15] = CCTE_Shafer_MEA_acute_synchrony_index: CCTE's Neural Acute Assay for Synchrony, Shafer Lab (AID 2284027);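 note: network synchrony index of spontaneous spiking in primary rat cortical neurons on MEAs; fitted for loss of signal so actives lower synchrony relative to DMSO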
Procedure, shortened: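 Primary rat cortical neurons on 16-electrode MEA wells were recorded 40 min at baseline (DIV 13 or 15) and 40 min after compound (0.03-40 uM) at 37 C. Synchrony index (0-1) expressed as percent change from baseline, versus DMSO.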

[16] = CCTE_Deisenroth_AIME_96WELL_CTox_Active: Cytotoxicity Assessment (CTOX) in CCTE's 96-well Estrogen Receptor Transactivation Assay with AIME metabolic competence (metabolism positive), Deisenroth Lab (AID 2284028; active = hit-call score of the fitted dose curve at least 0.9, where 1 is the maximum)
Procedure, shortened: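 Chemicals (0.002–200 uM) were first incubated 2 h with alginate-immobilized phenobarbital/beta-naphthoflavone-induced male rat liver S9; conditioned medium then went onto VM7Luc4E2 cells for 24 h, with viability read by protease-substrate fluorescence, fitted bidirectionally.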

[17] = CCTE_Simmons_MITO_max_resp_rate: CCTE's HepG2 Seahorse XF Respirometric Screening Assay at Maximal Respiratory State [uncoupled], Simmons Lab (AID 2284002); settings: actives raise or lower the signal
Procedure, shortened: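 Maximal respiration in HepG2 cells is recorded as OCR by Seahorse XF following FCCP injection. Compounds span 125 nM–100 uM final; activity is called in either direction against DMSO.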

[18] = CCTE_Simmons_MITO_inhib_resp_rate: CCTE's HepG2 Seahorse XF Respirometric Screening Assay at Inhibited Respiratory State [full ETC block], Simmons Lab (AID 2284006); settings: actives raise or lower the signal
Procedure, shortened: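 HepG2 cells on Seahorse XF96; oxygen consumption measured after test compound, then FCCP, then rotenone/antimycin A injections over 72 min. Test chemicals at 7 concentrations, 125 nM–100 uM final. OCR fitted bidirectionally versus DMSO.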

Measured: AC50

Cn1c(=O)c2c(ncn2C)n(C)c1=O
inactive: [1] | [2] | [3] | [4] | [5] | [6] | [8] | [9] | [11] | [12] | [13] | [14] | [15] | [16]
active: [7] 30.8 µM | [10] 20 µM

O=c1n(CC2CO2)c(=O)n(CC2CO2)c(=O)n1CC1CO1 (centres undefined)
inactive: [3] | [4]

O=C(O)CCN(C1(C(=O)NO)CCCC1)S(=O)(=O)c1ccc(Oc2ccc(F)cc2)cc1
inactive: [1] | [2] | [3] | [4] | [5] | [6] | [7] | [8] | [9] | [10] | [11] | [12] | [13] | [14] | [15]

CC[C@H](C)C(=O)O[C@H]1C[C@@H](C)C=C2C=C[C@H](C)[C@H](CC[C@@H]3C[C@@H](O)CC(=O)O3)[C@H]21
inactive: [3] | [4]

Cc1ccc(C)c(O)c1
inactive: [3] | [4]

CCC(C)(C)C(=O)O[C@H]1C[C@@H](C)C=C2C=C[C@H](C)[C@H](CC[C@@H]3C[C@@H](O)CC(=O)O3)[C@H]21
inactive: [1] | [2] | [6] | [7] | [8] | [9] | [10] | [11] | [12] | [13] | [14] | [15]

C[C@](N)(Cc1ccc(O)c(O)c1)C(=O)O
inactive: [3] | [4]

On1ccccc1=S
inactive: [1] | [2] | [3] | [4] | [5] | [6] | [7] | [8] | [9] | [10] | [11] | [12] | [13] | [14] | [15]

CCOC(=O)COc1ccc2c(c1)CC(NCC(O)c1cccc(Cl)c1)CC2 (centres undefined)
active: [17] 62.7 µM
inactive: [18] | [3] | [4] | [5]

CCCCC(CC)COC(=O)c1ccc(C(=O)OCC(CC)CCCC)cc1 (centres undefined)
inactive: [3] | [4]

CC[C@H]1CC[C@H](NCc2cc3c(cc2OC)[C@H]2C[C@H]2C(=O)N3C)[C@H](c2ccccc2)N1
inactive: [3] | [4] | [5] | [7] | [10] | [11] | [12] | [13] | [15]
active: [1] 3.07 µM | [2] 3.07 µM | [6] 3.09 µM | [8] 7.83 µM | [9] 30.9 µM | [14] 20 µM

CCCN(C1CCN(C(=O)C2CCNCC2)CC1)[C@@H]1CCc2ccc(OC)cc2C1
active: [9] 11.3 µM | [10] 33.1 µM | [12] 5 µM | [13] 7.55 µM | [15] 17.7 µM
inactive: [1] | [2] | [3] | [4] | [5] | [6] | [7] | [8] | [11] | [14]

CCCCCCCCO
inactive: [3] | [4]

O=C(NS(=O)(=O)/C=C/c1ccccc1)c1ccc(F)cc1Cl
inactive: [3] | [4]

CN(C)c1ccc(Cc2ccc(N(C)C)cc2)cc1
inactive: [3] | [4]

CC[C@H]1OC(=O)[C@H](C)[C@@H](O[C@H]2C[C@@](C)(OC)[C@@H](O)[C@H](C)O2)[C@H](C)[C@@H](O[C@@H]2O[C@H](C)C[C@H](N(C)C)[C@H]2O)[C@](C)(O)C[C@@H](C)C(=O)[C@H](C)[C@@H](O)[C@]1(C)O
inactive: [1] | [2] | [3] | [4] | [5] | [6] | [7] | [8] | [9] | [10] | [11] | [12] | [13] | [14] | [15]
